Laboratory results published in paper PMC5540273 (PLoS ONE, 2017).

How the values were obtained:
Settings in all cases: concentration: 1 μM, replicates: in singlicate; n = 1
DCAMKL2 = tested on: T1, DCAMKL2
T1 construct: gene DCLK2

DCAMKL3 = tested on: T2, DCAMKL3
T2 construct: gene DCLK3

DDR1 = tested on: DDR1
DDR2 = tested on: DDR2
DLK = tested on: T3, DLK
T3 construct: gene MAP3K12

DMPK2 = tested on: T4, DMPK2
T4 construct: gene CDC42BPG

DMPK = tested on: DMPK
DRAK1 = tested on: T5, DRAK1
T5 construct: gene STK17A

DRAK2 = tested on: T6, DRAK2
T6 construct: gene STK17B

DYRK1A = tested on: DYRK1A
DYRK1B = tested on: DYRK1B
DYRK2 = tested on: DYRK2
EGFR = tested on: EGFR
EIF2AK1 = tested on: EIF2AK1
EPHA1 = tested on: EPHA1
EPHA2 = tested on: EPHA2
EPHA3 = tested on: EPHA3
EPHA4 = tested on: EPHA4
EPHA5 = tested on: EPHA5
EPHA6 = tested on: EPHA6
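Also: KINOMEscan kinase panel screen.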

| Structure (SMILES) | %Inh (DCAMKL2) [%] | %Inh (DCAMKL3) [%] | %Inh (DDR1) [%] | %Inh (DDR2) [%] | %Inh (DLK) [%] | %Inh (DMPK2) [%] | %Inh (DMPK) [%] | %Inh (DRAK1) [%] | %Inh (DRAK2) [%] | %Inh (DYRK1A) [%] | %Inh (DYRK1B) [%] | %Inh (DYRK2) [%] | %Inh (EGFR) [%] | %Inh (EIF2AK1) [%] | %Inh (EPHA1) [%] | %Inh (EPHA2) [%] | %Inh (EPHA3) [%] | %Inh (EPHA4) [%] | %Inh (EPHA5) [%] | %Inh (EPHA6) [%] |
| --- | --- | --- | --- | --- | --- | --- | --- | --- | --- | --- | --- | --- | --- | --- | --- | --- | --- | --- | --- | --- |
| COc1cc(Nc2ccnc3cc(-c4ccncc4)ccc23)cc(OC)c1OC.Cl [GW494610] | 0 | 0 | 57 | 81 | 47 | 46 | 0 | 0 | 0 | 12 | 0 | 4 | 58 | 0 | 96.9 | 83 | 48 | 48 | 37 | 0 |
| Cl.Cl.NC(CNC(=O)c1cc(Br)c(-c2ccnc3[nH]ccc23)s1)c1ccccc1 (stereo not shown) [GSK1322949] | 18 | 0 | 0 | 29 | 43 | 59 | 72 | 93.8 | 4 | 84 | 95 | 80 | 17 | 1 | 24 | 1 | 26 | 0 | 0 | 0 |
| CCNc1nccc(-c2c(-c3ccc(F)cc3)ncn2C2CCN(C)CC2)n1 | 0 | 5 | 70 | 4 | 0 | 8 | 0 | 16 | 0 | 0 | 0 | 100 | 0 | 0 | 0 | 0 | 0 | 5 | 0 | 0 |
| CC(=O)Nc1cn2nc(Oc3cccc(NC(=O)c4cccc(C(F)(F)F)c4)c3)ccc2n1 | 24 | 9 | 98.3 | 100 | 0 | 1 | 0 | 0 | 11 | 0 | 0 | 0 | 58 | 0 | 75 | 99.2 | 65 | 96 | 96.2 | 94.3 |
| O=C(Nc1c(F)cccc1F)c1cc(C(=O)c2ccccc2F)c[nH]1 [GSK1326180] | 0 | 36 | 0 | 13 | 14 | 0 | 0 | 10 | 0 | 2 | 17 | 12 | 26 | 0 | 0 | 11 | 0 | 9 | 0 | 2 |
| COC(=O)Nc1nc2cc(Oc3ccc(NC(=O)Nc4cccc(SC)c4)cc3)ccc2[nH]1.Cl [GW697999] | 6 | 29 | 100 | 98.7 | 32 | 0 | 0 | 8 | 0 | 12 | 0 | 7 | 29 | 0 | 59 | 88 | 15 | 64 | 26 | 92.6 |
| COc1cc(Nc2nccc(N3CCC(NC(=O)Nc4ccc5c(c4)OCO5)C3)n2)cc(OC)c1OC (stereo not shown) [GSK1379766] | 7 | 0 | 0 | 6 | 53 | 10 | 0 | 0 | 4 | 12 | 0 | 0 | 0 | 0 | 14 | 0 | 0 | 7 | 0 | 4 |
| COc1ccc(NC(=O)c2ccoc2)cc1-c1ccc(C(=O)NCC2CC2)cc1 [GW810437] | 17 | 12 | 0 | 50 | 0 | 0 | 1 | 6 | 7 | 0 | 8 | 21 | 0 | 0 | 0 | 0 | 15 | 0 | 0 | 0 |
| Cc1ccc(O)cc1Nc1ccnc2cc(-c3ccc(CN4CCCCC4)o3)ccc12 [GW557777] | 10 | 0 | 98.1 | 94.5 | 0 | 7 | 0 | 10 | 0 | 0 | 0 | 2 | 46 | 0 | 99.7 | 94.5 | 94.9 | 96.2 | 99.8 | 90 |
| COc1ccc(C)c(Nc2ccnc(Nc3ccc(-c4cnc[nH]4)cc3)n2)c1.Cl [GW784041] | 3 | 27 | 52 | 70 | 10 | 5 | 0 | 0 | 0 | 0 | 0 | 0 | 28 | 0 | 62 | 45 | 3 | 31 | 4 | 12 |
| COc1cccc(NC(=O)NCCNc2ccnc(Nc3ccc(F)cc3)n2)c1 [GSK1379879] | 0 | 0 | 7 | 1 | 21 | 0 | 0 | 0 | 31 | 10 | 25 | 0 | 43 | 0 | 52 | 27 | 0 | 0 | 0 | 0 |
| Nc1cccc(-c2ccc3c(N)n[nH]c3c2)c1 [GSK2193613] | 0 | 0 | 0 | 0 | 43 | 0 | 33 | 95.1 | 0 | 24 | 0 | 74 | 0 | 0 | 9 | 5 | 15 | 0 | 0 | 3 |
| Cc1ccc(NC(=O)c2ccc(Cl)c(Cl)c2)cc1-c1ccc(C(=O)Nc2ccncc2)cc1 [GSK1398460] | 10 | 17 | 100 | 69 | 0 | 0 | 0 | 0 | 3 | 14 | 6 | 7 | 32 | 7 | 13 | 14 | 1 | 32 | 12 | 18 |
| N#Cc1cnc2cc(-c3cnc(CNCCN4CCOCC4)s3)ccc2c1Nc1ccc(Oc2ccccc2)cc1 [GW664114] | 0 | 0 | 21 | 11 | 91.2 | 0 | 0 | 2 | 0 | 38 | 5 | 14 | 98.1 | 0 | 8 | 0 | 10 | 11 | 0 | 19 |
| Fc1cc(Cl)ccc1Nc1ccnc2cc(-c3ccc(CN4CCOCC4)o3)ccc12 [GW560109] | 0 | 0 | 97.9 | 60 | 28 | 0 | 16 | 0 | 0 | 11 | 7 | 13 | 71 | 10 | 94.5 | 34 | 32 | 41 | 0 | 65 |
| CCn1cnc2c(NCc3ccccc3)ncnc21 [SKF-96418] | 0 | 0 | 0 | 38 | 0 | 1 | 0 | 0 | 0 | 0 | 37 | 15 | 0 | 0 | 0 | 0 | 0 | 7 | 0 | 0 |
| Cc1ccccc1CC(=O)N1CCc2cc(-c3cn(C)c4ncnc(N)c34)ccc21 [GSK2603346] | 0 | 0 | 56 | 13 | 4 | 74 | 0 | 0 | 0 | 17 | 4 | 4 | 22 | 90.1 | 13 | 5 | 0 | 0 | 0 | 10 |
| NCCC(NC(=O)c1cc(Br)c(-c2ccnc3[nH]ccc23)s1)c1ccccc1.O=C(O)C(F)(F)F.O=C(O)C(F)(F)F (stereo not shown) [GSK1307810] | 0 | 0 | 0 | 26 | 33 | 99.8 | 64 | 74 | 0 | 44 | 70 | 57 | 19 | 0 | 10 | 1 | 35 | 0 | 0 | 0 |
| O=C(Nc1n[nH]c2nc(-c3cccc(O)c3)ccc12)C1CC1 [SB-711805] | 0 | 49 | 0 | 20 | 0 | 0 | 0 | 24 | 12 | 76 | 86 | 79 | 5 | 0 | 13 | 0 | 19 | 0 | 0 | 15 |
| CN(c1ccc(NC(=O)N2CCN(CCCN3CCOCC3)CC2)cc1)c1ccnc(Nc2ccc(CS(C)(=O)=O)cc2)n1.Cl [GW830899] | 0 | 5 | 36 | 54 | 24 | 0 | 0 | 0 | 13 | 0 | 0 | 0 | 48 | 0 | 48 | 22 | 0 | 4 | 0 | 0 |
